# Source: the supplement of paper PMC10369915
# B1: PD-1 ITIM pTyr223 peptide variant D227P (peptide)
# chain: VFSVDYGELPF
# B2: PD-1 ITIM pTyr223 peptide variant V218P (peptide)
# chain: PFSVDYGELDF
# B3: PD-1 ITIM pTyr223 peptide variant D222P (peptide)
# chain: VFSVPYGELDF
# B4: PD-1 ITIM pTyr223 peptide variant L226P (peptide)
# chain: VFSVDYGEPDF
# B5: PD-1 ITIM pTyr223 peptide variant F228P (peptide)
# chain: VFSVDYGELDP
# B6: PD-1 ITIM pTyr223 peptide variant V221P (peptide)
# chain: VFSPDYGELDF
# B7: PD-1 ITIM pTyr223 peptide variant F219P (peptide)
# chain: VPSVDYGELDF
# B8: PD-1 ITIM pTyr223 peptide variant E225M (peptide)
# chain: VFSVDYGMLDF
# B9: PD-1 ITIM pTyr223 peptide variant D227M (peptide)
# chain: VFSVDYGELMF
# B10: PD-1 ITIM pTyr223 peptide variant G224P (peptide)
# chain: VFSVDYPELDF
# Target: SHP2 N-SH2 domain T42A
# Test: log2 enrichment relative to wild-type ITIM peptide; higher = stronger binding
row,Binder,log2 enrichment
1,B1,-1.19
2,B2,0.0339
3,B3,1.61
4,B4,-0.564
5,B5,-1.6
6,B6,-1.23
7,B7,0.209
8,B8,-0.596
9,B9,-0.781
10,B10,1.75
